PubChem BioAssay AID1211 (NMMLSC, 2008)
Active and inactive are the calls of the source. The rule behind the calls is not given here.

Target: Estrogen receptor (Homo sapiens) (UniProt P03372)
Assay: displacement of fluorescent estrogen from ERalpha – cell-based, Cos7 ERalpha-GFP, flow cytometry, primary screen (AID 1211);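 note: 0% = DMSO vehicle wells and 100% = no E2-Alexa633 signal left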
Conditions: fluorescent ligand competition, stronger effect = higher value

Chain of Estrogen receptor (Homo sapiens) (P03372 whole entry, looked up): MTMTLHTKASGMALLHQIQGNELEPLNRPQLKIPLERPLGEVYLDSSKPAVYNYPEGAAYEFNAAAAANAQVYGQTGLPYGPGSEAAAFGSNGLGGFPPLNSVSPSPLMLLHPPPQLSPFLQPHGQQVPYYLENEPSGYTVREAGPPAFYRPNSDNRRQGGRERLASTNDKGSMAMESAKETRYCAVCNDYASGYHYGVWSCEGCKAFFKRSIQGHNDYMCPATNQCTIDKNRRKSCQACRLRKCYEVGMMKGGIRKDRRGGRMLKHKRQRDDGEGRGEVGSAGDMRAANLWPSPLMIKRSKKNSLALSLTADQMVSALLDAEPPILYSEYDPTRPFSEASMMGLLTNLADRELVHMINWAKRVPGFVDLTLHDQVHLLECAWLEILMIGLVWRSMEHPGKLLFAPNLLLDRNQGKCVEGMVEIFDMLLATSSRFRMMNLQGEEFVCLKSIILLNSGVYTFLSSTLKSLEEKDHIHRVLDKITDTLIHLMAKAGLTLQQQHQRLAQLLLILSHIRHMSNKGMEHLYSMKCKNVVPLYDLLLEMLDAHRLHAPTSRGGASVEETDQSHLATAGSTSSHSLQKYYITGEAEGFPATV

Compound	inhibition of ligand binding (at 10 µM)	inhibition of ligand binding (binding inhibition, at 0.1 µM)
Cc1ccc(Nc2nnc(SCC(=O)NCc3ccco3)s2)cc1	10% (inactive)	12%
Cc1cc(C2(c3ccc(O)c(C)c3)OC(=O)c3ccccc32)ccc1O	49% (inactive)	11%
Cn1c(C(=O)Nc2ccc3c(c2)OCO3)cc2c(=O)n(C)c3ccccc3c21	26% (inactive)	15%
CS(=O)(=O)c1ccc2nc(NC(=O)CCC(=O)c3cccs3)sc2c1	33% (inactive)	14%
Cc1nnc(SCC(=O)NC(=O)NCc2ccco2)n1Cc1ccccc1	8% (inactive)	12%
COc1ccc(/C=N/NC(=O)c2nc(-c3ccccc3)n(-c3ccccc3)n2)c(O)c1	41% (inactive)	52%
N=c1c(C(=O)NCc2ccc(F)cc2)cc2c(=O)n3ccccc3nc2n1Cc1cccnc1	44% (inactive)	26%
CCOC(=O)C1CCCN(C(=O)c2ccc(CS(=O)(=O)c3ccc(C)cc3)o2)C1 (centres undefined)	30% (inactive)	6%
CCc1cccc2c(C(=O)Cn3nnc(-c4ccc(OC)c(OC)c4)n3)c[nH]c12	10% (inactive)	24%
Cc1cc(C(=O)CSc2nnc(-c3ccccc3F)o2)c(C)n1Cc1cccs1	69% (active)	16%
O=C1NC(c2ccc(Br)cc2)Nc2sc3c(c21)CCC3 (centres undefined)	29% (active)	69%
COc1ccc(C(Nc2ccccn2)c2oc(CO)cc(=O)c2O)cc1 (centres undefined)	32% (inactive)	22%
Cc1cc([N+](=O)[O-])c2c(c1C)C1C=CCC1C(c1ccccn1)N2 (centres undefined)	72% (active)	10%
COc1ccc2c(c1)c(=O)oc1cc3oc(C)c(C)c3cc12	3% (inactive)	16%
CCCN(CCC)S(=O)(=O)c1ccc(NC(=O)Cc2cccs2)cc1	34% (inactive)	18%
CCCCn1c(NC(=O)CC)c(C#N)c2nc3ccccc3nc21	35% (inactive)	40%
COc1cc(NC(=O)COc2ccc(-n3cnnn3)cc2)c(OC)cc1Cl	58% (inactive)	41%
O=C(CNc1ccccc1)N/N=C/c1cn(-c2ccccc2)nc1-c1ccccc1	28% (inactive)	52%
COC(=O)c1ccc(CC(=O)c2ccc(O)cc2O)o1	32% (inactive)	9%
O=C(CSc1nc2scc(-c3ccco3)c2c(=O)n1-c1ccccc1)NCC1CCCO1 (centres undefined)	0% (inactive)	21%
O=C(Nc1ccc(O)cc1)C1CC=CCC1 (centres undefined)	6% (inactive)	9%

Compound	inhibition of ligand binding (at 10 µM)	inhibition of ligand binding (binding inhibition, at 0.1 µM)
Cc1ccc2[nH]c(=O)c(-c3nc4ccccn4c3NCc3ccco3)cc2c1	23% (inactive)	16%
Cn1nc([N+](=O)[O-])c2c(-c3nc4ccccc4s3)c(N)n(C3CCCCC3)c2c1=O	30% (inactive)	18%
COc1cc(-c2nc3ccc4ccccc4c3c3c2CCC3)ccc1O	46% (active)	87%
O=c1[nH]cnc2c1sc1nc3c(c(-c4ccc(Cl)cc4)c12)CCC3	41% (inactive)	9%
NC(=O)c1c(NC(=O)c2cccs2)sc2c1CCCCCC2	0% (inactive)	22%
O=C(CSc1nnc(Nc2ccccc2F)s1)NCc1ccco1	3% (inactive)	3%
COC(=O)c1ccc(CC(=O)c2c(C)cc(O)cc2O)o1	34% (inactive)	43%
C[C@]12CC[C@@H]3c4ccc(O)cc4C(=O)C[C@H]3[C@@H]1CC[C@@H]2O	78% (active)	88%
O=C(COC(=O)c1ccccc1)NCc1ccco1	29% (inactive)	27%
COc1ccc(-n2c(SCC(=O)Nc3nccs3)nc3sc4c(c3c2=O)CCN(C)C4)cc1	30% (inactive)	24%
COc1ccc(OC)c(C(=O)CSc2nnc(-c3ccc(OC)c(OC)c3)o2)c1	23% (inactive)	58%
O=C(/C=C/c1ccc(O)cc1)c1ccc(O)cc1O	62% (inactive)	18%
Cc1nn(-c2ccccc2)c(Cl)c1/C=N/Nc1ccc(S(=O)(=O)Nc2ccccc2C(=O)O)cc1[N+](=O)[O-]	38% (inactive)	12%
CCOC(=O)Cc1cc(=O)n2[nH]c(-c3ccc(C)cc3)cc2n1	0% (inactive)	25%
CC(C)(C)c1nnc2sc(SC/C(O)=C(\C#N)c3nc4ccccc4[nH]3)nn2c1=O	20% (inactive)	8%
CC(C)CN(C(=O)COC(=O)c1cc2c(s1)CCC2)C1CCS(=O)(=O)C1 (centres undefined)	47% (inactive)	21%
O=C(N/N=C/c1cccc(Oc2ccc([N+](=O)[O-])cc2[N+](=O)[O-])c1)c1cncc(Br)c1	21% (inactive)	63%
CCCOc1ccc(-c2nn(-c3ccccc3)cc2/C=C2\SC(N)=NC2=O)cc1	50% (inactive)	13%
Brc1cc2c(cc1C1Nc3ccccc3C3C=CCC31)OCO2 (centres undefined)	0% (inactive)	14%
COC(=O)c1cc(-c2c(C)oc3cc(O)ccc3c2=O)c(C)o1	32% (inactive)	50%
O=C(Cc1cccs1)Nc1nnc(Cc2ccccc2)s1	33% (inactive)	31%
